The sequences below were run against Interleukin-8 (IL8, CXCL8), C-terminal His-tagged (Homo sapiens, UniProt P10145 SEQ:1-72) (assay: competition; competition TR-FRET; G18U). Conditions: tags: C-terminal 6xHis (Sino Biological); ssRNA; 2'-F G, 2'-OMe A/C/U, 5' C6NH2, 3' idT.
Procedure: To better understand the sequence requirements and to confirm the stem structures of members of the Aptamer 3 family as determined from sequence covariation analysis from both the primary and secondary (degenerate) selections, a series of variants which included mutations and deletions to the predicted stems were synthesized and screened (Table 24). Activity of each of these variants were tested using a time resolved competition TR-FRET assay in which the labeled parent Aptamer 3 was competed with increasing concentrations of unlabeled variants for binding to IL8 (FIG. 14). Briefly, 2-fold dilutions of thermally equilibrated aptamers were made in TR-FRET Buffer (50 mM MOPS, pH 7.4, 125 mM NaCl, 5 mM KCl, 50 μM CHAPS, 0.1 mg/mL BSA, 1 mM CaCl₂, and 1 mM MgCl₂). 5 μL of aptamer or control solution was added to 5 μl mix of 10 nM C-terminal His-tagged-IL8, 60 nM ALEXA FLUOR® 647-labeled Aptamer, and 5 nM anti-His-Eu (Perkin Elmer) in a black wall low volume 384 well plate (Greiner). For control, 5 μl of 1000-fold excess of unlabeled parent aptamer or 5 μl TR-FRET buffer alone was added to the mix of ALEXA FLUOR® 647-labeled aptamer, His-IL8, and anti-His-Eu. The plate was covered with a plate seal and subsequently incubated in the dark for 1 hour at room temperature. The plate was read on a Biotek CYTATION™ 5 plate reader. […]

| Sequence | binding signal [fold worse than Aptamer 3] |
| --- | --- |
| UGAUGACGGUAGAUUACUGGUAGAGUGACCGCAUCU | > 10 |

— patent publication US20210230599, “STEM-LOOP COMPOSITIONS AND METHODS FOR INHIBITING INTERLEUKIN-8” (VITRISA THERAPEUTICS, INC., published 2021)
